Common to all, as to test: HT-SELEX; high values mean tight binding
Common to all, as to settings: protein: recombinant; vector His6-GST; dsDNA, one strand shown

For experiment [1], the target named is T1, SALL4 ZFC4 WT (HT-SELEX) (Mus musculus, UniProt Q8BX22 870-940).
T1 sequence: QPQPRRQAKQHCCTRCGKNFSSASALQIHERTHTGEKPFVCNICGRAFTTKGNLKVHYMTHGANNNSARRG
Put shortly: (§1)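 Recombinant mouse SALL4 zinc finger cluster 4 (residues 870–940, 1 µg), purified, was mixed with library DNA (1.5 µg in the first cycle, 200 ng thereafter) in 100 µl of buffer containing 10 mM Tris–HCl pH 7.5, 50 mM NaCl, poly(dI-dC) and DTT, and left for 10 min at room temperature. Complexes were captured on Ni2+ beads, washed, amplified by PCR and reselected for up to 6 cycles in triplicate, after which MiSeq sequencing and a 6-mer scan followed. Binding signal is the read fraction of each canonical k-mer, given as fold change relative to the starting random library.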

Experiment [2] deals with T2, SALL4 ZFC4 R900W (HT-SELEX) (Mus musculus, UniProt Q8BX22 870-940, R900W).
T2 sequence: T1 sequence with R31W
Put shortly:
as §1

Experiment [3] concerns the target T3, SALL4 ZFC4 G921D (HT-SELEX) (Mus musculus, UniProt Q8BX22 870-940, G921D).
T3 sequence: T1 sequence with G52D
Put shortly:
as §1

The values below come from paper PMC9838217, “Structure of SALL4 zinc finger domain reveals link between AT-rich DNA binding and Okihiro syndrome”.

Numbering of substitutions follows the chain as printed.

For GACTCC, the binding signal in experiment [1] stood at 0.5 ± 0.00838 fold-change vs cycle 0; in experiment [2], 0.594 ± 0.00754 fold-change vs cycle 0; in experiment [3], 0.705 ± 0.0401 fold-change vs cycle 0.
On the same counts, the results for CAAGAG are 0.839 ± 0.0412 fold-change vs cycle 0, 1.03 ± 0.0313 fold-change vs cycle 0 and 1.015 ± 0.00973 fold-change vs cycle 0.
For GGTTCA the same measures were 0.788 ± 0.0387 fold-change vs cycle 0, 0.916 ± 0.0428 fold-change vs cycle 0 and 0.966 ± 0.0244 fold-change vs cycle 0.
On the same counts, the results for GCTGAA are 0.582 ± 0.0146 fold-change vs cycle 0, 0.67 ± 0.0322 fold-change vs cycle 0 and 0.774 ± 0.0356 fold-change vs cycle 0.
In the case of AAGAGG, the values for the binding signal in experiment [1], in experiment [2] and in experiment [3] were 0.855 ± 0.0331 fold-change vs cycle 0, 1.01 ± 0.0625 fold-change vs cycle 0 and 0.999 ± 0.0313 fold-change vs cycle 0, respectively.
On the same counts, the results for ATGGTA are 1.45 ± 0.0382 fold-change vs cycle 0, 1.48 ± 0.0495 fold-change vs cycle 0 and 1.4 ± 0.052 fold-change vs cycle 0.
For AACATA the same measures were 2.08 ± 0.152 fold-change vs cycle 0, 1.96 ± 0.129 fold-change vs cycle 0 and 1.76 ± 0.196 fold-change vs cycle 0.
On the same counts, the results for ACTTTA are 1.93 ± 0.117 fold-change vs cycle 0, 1.99 ± 0.146 fold-change vs cycle 0 and 1.75 ± 0.227 fold-change vs cycle 0.
Take ATACTA: the binding signal in experiment [1] was found to be 2.04 ± 0.115 fold-change vs cycle 0; in experiment [2], 2.07 ± 0.172 fold-change vs cycle 0; in experiment [3] it was 1.84 ± 0.179 fold-change vs cycle 0.
On the same counts, the results for CGTTTC are 0.628 ± 0.029 fold-change vs cycle 0, 0.738 ± 0.0101 fold-change vs cycle 0 and 0.794 ± 0.021 fold-change vs cycle 0.
On the same counts, the results for CTACTC are 0.863 ± 0.0395 fold-change vs cycle 0, 0.998 ± 0.0566 fold-change vs cycle 0 and 0.992 ± 0.0109 fold-change vs cycle 0.
On the same counts, the results for CTATGC are 0.624 ± 0.0148 fold-change vs cycle 0, 0.702 ± 0.0118 fold-change vs cycle 0 and 0.796 ± 0.0538 fold-change vs cycle 0.
For ACCCTA, the figures for the binding signal in experiment [1], in experiment [2] and in experiment [3] were 0.864 ± 0.0329 fold-change vs cycle 0, 0.973 ± 0.0359 fold-change vs cycle 0 and 0.982 ± 0.053 fold-change vs cycle 0, respectively.
On the same counts, the results for AATAGC are 1 ± 0.0454 fold-change vs cycle 0, 1.07 ± 0.0474 fold-change vs cycle 0 and 1.11 ± 0.00486 fold-change vs cycle 0.
In the case of ACGTTG, the binding signal in experiment [1] stood at 0.659 ± 0.0218 fold-change vs cycle 0; in experiment [2] it was 0.753 ± 0.0161 fold-change vs cycle 0; in experiment [3], 0.822 ± 0.0177 fold-change vs cycle 0.
In the case of TCACGA, the binding signal is 0.737 ± 0.0222 fold-change vs cycle 0 in experiment [1], 0.841 ± 0.0178 fold-change vs cycle 0 in experiment [2] and 0.889 ± 0.0148 fold-change vs cycle 0 in experiment [3].
On the same counts, the results for CACGAG are 0.41 ± 0.0151 fold-change vs cycle 0, 0.496 ± 0.0211 fold-change vs cycle 0 and 0.599 ± 0.0729 fold-change vs cycle 0.
GTTCGA: the binding signal in experiment [1] came to 0.639 ± 0.0126 fold-change vs cycle 0; in experiment [2], 0.724 ± 0.0149 fold-change vs cycle 0; in experiment [3], 0.821 ± 0.0291 fold-change vs cycle 0.
On the same counts, the results for GCGAAA are 0.363 ± 0.0241 fold-change vs cycle 0, 0.395 ± 0.00888 fold-change vs cycle 0 and 0.534 ± 0.0715 fold-change vs cycle 0.
On the same counts, the results for AACAAG are 1.28 ± 0.0479 fold-change vs cycle 0, 1.5 ± 0.0772 fold-change vs cycle 0 and 1.39 ± 0.0671 fold-change vs cycle 0.
Regarding ATGGCA, the binding signal in experiment [1] stood at 0.55 ± 0.0226 fold-change vs cycle 0; in experiment [2], 0.607 ± 0.0241 fold-change vs cycle 0; in experiment [3], 0.733 ± 0.0739 fold-change vs cycle 0.
On the same counts, the results for ATCTGG are 0.78 ± 0.0274 fold-change vs cycle 0, 0.839 ± 0.0522 fold-change vs cycle 0 and 0.901 ± 0.0524 fold-change vs cycle 0.
For GTACAA the same measures were 1.14 ± 0.0399 fold-change vs cycle 0, 1.26 ± 0.0443 fold-change vs cycle 0 and 1.22 ± 0.0489 fold-change vs cycle 0.
On the same counts, the results for GGTAGA are 0.746 ± 0.0282 fold-change vs cycle 0, 0.849 ± 0.0219 fold-change vs cycle 0 and 0.892 ± 0.0246 fold-change vs cycle 0.
As for AGCAAG, the binding signal turned out to be 0.735 ± 0.0328 fold-change vs cycle 0 in experiment [1], 0.837 ± 0.0375 fold-change vs cycle 0 in experiment [2] and 0.888 ± 0.035 fold-change vs cycle 0 in experiment [3].
On to GGATTA, for which the results for the binding signal in experiment [1], in experiment [2] and in experiment [3] were 1.49 ± 0.0733 fold-change vs cycle 0, 1.47 ± 0.0516 fold-change vs cycle 0 and 1.38 ± 0.0744 fold-change vs cycle 0, respectively.
On the same counts, the results for GCAGAA are 0.567 ± 0.022 fold-change vs cycle 0, 0.629 ± 0.0163 fold-change vs cycle 0 and 0.688 ± 0.0217 fold-change vs cycle 0.
With TCCTAA, the binding signal in experiment [1] came out at 1.43 ± 0.0908 fold-change vs cycle 0; in experiment [2] it was 1.56 ± 0.119 fold-change vs cycle 0; in experiment [3], 1.46 ± 0.14 fold-change vs cycle 0.
For CATGAG the same measures were 0.884 ± 0.0345 fold-change vs cycle 0, 0.992 ± 0.0188 fold-change vs cycle 0 and 1.03 ± 0.0481 fold-change vs cycle 0.
For GGTTTA the same measures were 1.2 ± 0.0627 fold-change vs cycle 0, 1.28 ± 0.0514 fold-change vs cycle 0 and 1.24 ± 0.0515 fold-change vs cycle 0.
On the same counts, the results for AATGAA are 2.19 ± 0.104 fold-change vs cycle 0, 2.17 ± 0.105 fold-change vs cycle 0 and 1.89 ± 0.135 fold-change vs cycle 0.
Turning to TAGCGA, the figures for the binding signal in experiment [1], in experiment [2] and in experiment [3] were 0.54 ± 0.0286 fold-change vs cycle 0, 0.613 ± 0.0291 fold-change vs cycle 0 and 0.72 ± 0.0193 fold-change vs cycle 0, respectively.
For ACTGAC the same measures were 0.782 ± 0.026 fold-change vs cycle 0, 0.909 ± 0.0341 fold-change vs cycle 0 and 0.934 ± 0.016 fold-change vs cycle 0.
On the same counts, the results for TCGCAA are 0.451 ± 0.0135 fold-change vs cycle 0, 0.483 ± 0.00786 fold-change vs cycle 0 and 0.616 ± 0.0634 fold-change vs cycle 0.
For CCCGTA the same measures were 0.415 ± 0.0258 fold-change vs cycle 0, 0.477 ± 0.0181 fold-change vs cycle 0 and 0.557 ± 0.0362 fold-change vs cycle 0.
ATGAGA: the binding signal in experiment [1] was determined as 1.52 ± 0.0648 fold-change vs cycle 0; in experiment [2], 1.6 ± 0.0511 fold-change vs cycle 0; in experiment [3], 1.48 ± 0.107 fold-change vs cycle 0.
Regarding AAACAG, the binding signal in experiment [1] turned out to be 1.101 ± 0.00341 fold-change vs cycle 0; in experiment [2], 1.27 ± 0.0528 fold-change vs cycle 0; in experiment [3] it was 1.23 ± 0.0148 fold-change vs cycle 0.
For ATTATA the same measures were 4.99 ± 0.594 fold-change vs cycle 0, 2.65 ± 0.265 fold-change vs cycle 0 and 2.25 ± 0.311 fold-change vs cycle 0.
For CTAGTC the same measures were 0.766 ± 0.0364 fold-change vs cycle 0, 0.918 ± 0.0254 fold-change vs cycle 0 and 0.941 ± 0.0142 fold-change vs cycle 0.
For CATTCC the same measures were 0.85 ± 0.0367 fold-change vs cycle 0, 0.949 ± 0.0747 fold-change vs cycle 0 and 0.981 ± 0.031 fold-change vs cycle 0.
In the case of ACGTGA, the binding signal came to 0.774 ± 0.0226 fold-change vs cycle 0 in experiment [1], 0.876 ± 0.021 fold-change vs cycle 0 in experiment [2] and 0.931 ± 0.0233 fold-change vs cycle 0 in experiment [3].
In the case of CAGAGG, the results for the binding signal in experiment [1], in experiment [2] and in experiment [3] were 0.463 ± 0.0456 fold-change vs cycle 0, 0.548 ± 0.0393 fold-change vs cycle 0 and 0.65 ± 0.0673 fold-change vs cycle 0, respectively.
On the same counts, the results for ACTAAA are 1.81 ± 0.0352 fold-change vs cycle 0, 1.9 ± 0.121 fold-change vs cycle 0 and 1.69 ± 0.128 fold-change vs cycle 0.
For GAGATA the same measures were 1.52 ± 0.0868 fold-change vs cycle 0, 1.54 ± 0.105 fold-change vs cycle 0 and 1.45 ± 0.133 fold-change vs cycle 0.
For CTCCCA the same measures were 0.474 ± 0.0284 fold-change vs cycle 0, 0.569 ± 0.0121 fold-change vs cycle 0 and 0.655 ± 0.0274 fold-change vs cycle 0.
